# In all, about 360,000 compounds went through this assay and about 11,000 (3.1%) were called active. Another 4% or so got no clear call; they are omitted. The call rests on the fitted dose curve; in most records, active means well fitted inhibition curve with a large enough effect; inconclusive means small, poorly fitted or top-dose-only effect; inactive means no such curve, though single readings can be large or run the other way. This excerpt belongs to a sample that is enriched for actives.
# Target: Schistosoma mansoni thioredoxin glutathione reductase (TGR) (UniProt Q962Y6)
# Experiment: qHTS Assay for the Inhibitors of Schistosoma Mansoni Peroxiredoxins; further: nearly all actives have a fitted effect of over 60% in size
# Details: purified TGR, DTNB reduction, TNB absorbance 405 nm; series mostly up to 114 µM; activity change, negative = inhibition: at the top concentration
# In short: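 First, TGR (20 nM dispensed) and NADPH were mixed with compound. Second, a 15 min room-temperature incubation followed. Third, further NADPH and then DTNB were added to start the reaction. Finally, TNB absorbance was monitored kinetically.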
# On the % scale 0 is the no-effect control and ±100 the full control effect; potency means the concentration at half of the fitted maximal effect.
SMILES,"activity change, negative = inhibition",Potency
CCC(=NCc1ccco1)c1c(O)n(Cc2ccccc2)c(=O)[nH]c1=O,–,28.2 µM (active)
Cc1cc(-c2ccc(C)c(S(=O)(=O)N3c4ccccc4CC3C)c2)on1 (stereo unspecified),11.2% (inactive),–
Cc1cc(C)n(CCNC(=O)CC2C(=O)NCCN2Cc2ccc(C)o2)n1 (stereo unspecified),–,39.8 µM (active)
CC1CCCN(C(=O)c2cc(-c3ccco3)nc3ccccc23)C1 (stereo unspecified),–,31.6 µM (active)
CCCN(CCC)C(=O)C(Cc1ccccc1)NS(=O)(=O)c1ccc2c(c1)c(=O)n(C)c(=O)n2C (stereo unspecified),-10.4% (inactive),–
Clc1cc(-c2ccc(/C=N/n3cnnc3)o2)ccc1Br,-8.48% (inactive),–
CCOC(=O)c1c(C)oc2nc(C)nc(N(CC(C)C)CC(C)C)c12,-0.372% (inactive),–
COc1ccc(C(CNC(=O)c2ccc(S(=O)(=O)Nc3ccccc3F)cc2)N(C)C)cc1 (stereo unspecified),0% (inactive),–
Cc1cc(C)n2nc(SCC(N)=O)nc2n1,1.42% (inactive),–
COc1ccc(NC(=O)c2ccc3nc(C(C)C)oc3c2)cc1OC,-0.734% (inactive),–
NC(=O)C1(N2CCCCC2)CCN(C2CC(=O)N(Cc3ccc(N4CCCC4=O)cc3)C2=O)CC1 (stereo unspecified),–,25.1 µM (active)
CCOc1ccc(N(CC)C(=O)c2cc3c(=O)oc4ccccc4c3s2)cc1,-10.1% (inactive),–
CC(C)c1nc(CNC(=O)CC2C(=O)NCCN2Cc2ccoc2)cs1 (stereo unspecified),–,35.5 µM (active)
O=C(CCNC(=O)c1ccc(Br)cc1)NCC(c1ccco1)N1CCCCC1 (stereo unspecified),-2.93% (inactive),–
CCC(c1nnnn1Cc1ccco1)N(CCc1ccccc1)Cc1cc2cccc(C)c2[nH]c1=O (stereo unspecified),–,22.4 µM (active)
COc1ccccc1CNCc1ccc(C(=O)O)s1,0.691% (inactive),–
Cc1cccc(CS(=O)(=O)c2ncc(Cl)c(C(=O)Nc3ccc(F)cc3)n2)c1,–,7.08 µM (active)
O=C(c1ccccc1F)N1CCC(c2nc3c(nnn3Cc3cccc(F)c3)c(=O)[nH]2)CC1,5.51% (inactive),–
COc1ccccc1-c1nnc(C2CCN(C(=O)c3ccc(Cl)cc3)CC2)o1,1.27% (inactive),–
COc1cccc(-c2nc(S(=O)(=O)c3ccc(C)cc3)c(NCc3ccccc3)o2)c1,–,44.7 µM (active)
Cc1ccc(-c2cc(N)n(Cc3cccc(Cl)c3)n2)cc1,8.78% (inactive),–

SMILES,"activity change, negative = inhibition",Potency
Cc1ccc(-c2nnc(Nc3ccc(OCC(N)=O)cc3)c3ccccc23)cc1S(=O)(=O)NCC1CCCO1 (stereo unspecified),-2.06% (inactive),–
CN(CCOc1ccccc1)C(=O)c1cc(COc2c(F)cccc2F)on1,-0.798% (inactive),–
O=C(O)c1ccc2c(c1)N(Cc1ccc(F)cc1)C(=O)c1ccccc1S2=O (stereo unspecified),6% (inactive),–
N#Cc1ccccc1S(=O)(=O)N1CCN(C(=O)c2cc(-c3ccccc3)nn2-c2ccccc2)CC1,-1.32% (inactive),–
Cc1nc(SCC(=O)Nc2ccc(C(=O)O)cc2)n[nH]1,10.6% (inactive),–
Cc1ccc2c(c1)N(C(=O)Nc1ccc(Br)cc1F)CCO2,12.1% (inactive),–
Cc1ccccc1-n1nc(C)c2c1N=C1C(Cl)=CC(Cl)=CN1C2c1ccc(C(=O)O)cc1 (stereo unspecified),–,35.5 µM (active)
CC(C)c1ccc(S(=O)(=O)Nc2ccc(O)c(Sc3nc4ccccc4s3)c2)cc1,-6.03% (inactive),–
Cc1cccc(NC(=O)c2ccc3nc(C(C)C)oc3c2)c1C,1.6% (inactive),–
O=C(Nc1ccc(Br)cc1)c1cc2nc(-c3ccccc3)cc(-c3ccccc3)n2n1,6.76% (inactive),–
O=C(CSc1nc(=O)n(Cc2cccnc2)c2c1CCC2)Nc1ccc(F)cc1F,3.22% (inactive),–
O=C(CC1Oc2ccc(Cl)cc2NC1=O)NCc1ccccc1 (stereo unspecified),-12.8% (inactive),–
O=C(NCc1ccco1)C1CCCN(S(=O)(=O)c2ccccc2)C1 (stereo unspecified),2.53% (inactive),–
CNC(=S)N/N=C/c1ccc(OCc2ccccc2)c(Br)c1,-6.28% (inactive),–
Cc1cccc(Cc2c(C)nc3nc(SCc4ccccc4Cl)nn3c2C)c1,1.03% (inactive),–
CC(C)c1ccc(C2CC(=O)N3CN(C4CCCCC4)CSC3=C2C#N)cc1 (stereo unspecified),–,6.31 µM (active)
CCOc1ccccc1N(CC)C(=O)Nc1cn(C)c(=O)c2ccccc12,-2.07% (inactive),–
COc1ccc(OCC(=O)Nc2nnc(-c3ccco3)s2)cc1,–,28.2 µM (active)
CCN1CC=C2C(C#N)=C(N)C(C#N)(C#N)[C@H](c3ccoc3)[C@H]2C1,0.939% (inactive),–
COc1ccc(CCNC(=O)c2ccc3c(c2)sc2nc(-c4ccc(C)cc4)cn23)cc1OC,-1.96% (inactive),–
Cc1ccc(C2CC(c3cccc(C)c3)n3nc(N)nc3N2)cc1 (stereo unspecified),4.95% (inactive),–

SMILES,"activity change, negative = inhibition",Potency
COc1cc(C(=S)N2CCOCC2)ccc1O,6.25% (inactive),–
Cc1nc2ccccc2c(=O)n1-c1ccc(Cl)cc1Cl,-34.9% (inactive),–
O=C(C1CCCN(S(=O)(=O)c2cccc3nonc23)C1)N1CCN(c2ccccc2F)CC1 (stereo unspecified),-12.4% (inactive),–
Cc1cc(C)c2oc(C(=O)Nc3c(C(=O)Nc4ccccc4)oc4ccccc34)cc(=O)c2c1,-0.605% (inactive),–
CCCn1c2ccccc2c2cnn(CC(=O)N(CC)c3cc(C)ccc3C)c(=O)c21,3.15% (inactive),–
COc1ccccc1CNC(=O)c1ccc(CS(=O)c2ccccc2Cl)o1 (stereo unspecified),-24.7% (inactive),–
Cc1ccc(CCNC(=O)C2CCN(c3nnc(-n4cccc4CNc4ccc(C)cc4)s3)CC2)cc1,-9.8% (inactive),–
Cc1ccc(OCCSc2nc(-c3cccs3)nc3cc(=O)[nH]n23)cc1Cl,1.7% (inactive),–
O=C(CSc1nc2cc3c(cc2c(=O)n1CCC1=CCCCC1)OCO3)NCc1ccco1,10.1% (inactive),–
CCOc1ccccc1NC(=O)C1CCCN(S(=O)(=O)c2cn(C)cn2)C1 (stereo unspecified),1.19% (inactive),–
O=C(Nc1cc(C(F)(F)F)ccc1Cl)c1cc2nc(-c3ccc4c(c3)OCO4)cc(C(F)(F)F)n2n1,10% (inactive),–
Cc1ccc(C)c(OCC(=O)Nc2sc3c(c2C#N)CCCC3)c1C,-1.88% (inactive),–
COc1ccc(-n2c(SCC(=O)NCc3ccco3)nnc2-c2c[nH]c3ccccc23)cc1,-16.5% (inactive),–
CCOc1ccc(CN(CCCl)CCCl)cc1C(=O)OC,–,14.1 µM (active)
CCOC(=O)N1CCN(CC(=O)c2c(C)[nH]c3ccccc23)CC1,–,35.5 µM (active)
CCCCNC(=O)CSc1nc2cc3c(cc2c(=O)n1CCCCCC(=O)NCc1ccc2c(c1)OCO2)OCO3,-5.38% (inactive),–
CCc1ccc(S(=O)(=O)n2ccnc2)cc1,7.8% (inactive),–
Cc1ccc(NC(=O)C(=O)NCC(c2cccnc2)N2CCOCC2)cc1 (stereo unspecified),0.205% (inactive),–
CCCNC(=O)c1ccc(Cn2c(SCC(N)=O)nc3ccccc3c2=O)cc1,5.19% (inactive),–

# Reference: PubChem BioAssay AID485364 (National Center for Advancing Translational Sciences (NCATS), 2010)
